GPR151 ag: human GPR151 activation. AID 1508602. activation, % at 11.2 µM. 650,000 tested, 1% active. PathHunter beta-arrestin GPR151 cells, luminescence; in the data active = activation above about 4.9%
Target sequence (Q8TDV0 whole entry, looked up): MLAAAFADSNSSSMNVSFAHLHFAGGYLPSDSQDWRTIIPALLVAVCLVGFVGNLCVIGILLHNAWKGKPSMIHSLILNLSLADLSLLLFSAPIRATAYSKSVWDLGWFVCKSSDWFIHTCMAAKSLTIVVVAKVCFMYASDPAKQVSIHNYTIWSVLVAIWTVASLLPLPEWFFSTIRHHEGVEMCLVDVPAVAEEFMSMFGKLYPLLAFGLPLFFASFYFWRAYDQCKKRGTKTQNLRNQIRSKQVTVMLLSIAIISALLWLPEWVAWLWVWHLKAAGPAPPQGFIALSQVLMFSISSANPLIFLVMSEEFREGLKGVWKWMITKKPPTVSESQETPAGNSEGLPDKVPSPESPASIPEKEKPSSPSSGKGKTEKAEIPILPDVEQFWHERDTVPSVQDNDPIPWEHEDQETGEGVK
FBW7 act: human FBW7 E3 ligase activation, primary screen; normalized activity (activation), % at 26.1 µM; 650,000 tested, 0.13% active; Q969H0; AlphaScreen FBW7–phospho-cyclin E peptide binding, activator screen; AID 1259310; in the data active = normalized activity above about 1.9%;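 also: purified mutant Fbw7 with reduced substrate affinity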
MITF inh: blocks human microphthalmia-associated transcription factor | O75030 | AlphaScreen MITF homodimerization, bead proximity signal | inhibition, % at 2.6 µM | 650,000 tested, 0.91% active | AID 1259374; in the data active = inhibition above about 50%
TEAD-YAP block: TEAD-YAP interaction inhibition; HEK-TIYL cells, TEAD-Gal4/YAP UAS-luciferase luminescence; inhibition, % at 9.12 µM; 640,000 tested, 1.4% active; AID 1259422; in the data active = inhibition above about 32%
MITF inh conf: confirmation of human MITF inhibitors; AlphaScreen MITF homodimerization, biotin/His-MITF beads; shares compounds with MITF inh; inhibition, % at 2.6 µM; 4,700 tested, 16% active;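 active = inhibition above a cutoff derived from the DMSO control wells, cut at about 28% in these data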;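 also: inhibitors lower the bead chemiluminescence by keeping MITF from dimerizing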
AlphaScreen DR: AlphaScreen optical interference, dose response counter-screen | shares compounds with MITF inh | AlphaScreen optical interference counterscreen, cell-free | IC50, µM | 480 tested, 6% active; call rule not given here
AS interf ctr: counter-screen: compounds optically interfering with AlphaScreen; shares compounds with MITF inh; LysRS AlphaScreen counterscreen, signal interference, triplicate; inhibition, % at 2.6 µM; 4,700 tested, 7.6% active; AID 1259376;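 active = inhibition above a cutoff derived from the DMSO control wells, cut at about 30% in these data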
Numbers stand for hits; - = inactive; . = no result shown. Rows were chosen to be rich in hits. Some 3.5% of all compounds tested hit in one or more screens of this group.

SMILES	GPR151 ag	FBW7 act	MITF inh	TEAD-YAP block	MITF inh conf	AS interf ctr	others
Cc1ccc(NC(=O)CN(Cc2ccccc2)S(=O)(=O)c2ccc(Br)cc2)cc1C	-	-	58.8	-	-	-
C=CCNC(=O)COC(=O)c1cc(-c2ccco2)nc2ccccc12	-	-	57	-	65	-	AlphaScreen DR=-
CCC(C)NCCOc1ccc(Br)cc1 (configuration not stated)	-	-	76	-	-	-
O=C(NCc1cccnc1)c1cccc(-c2cccs2)c1	-	-	55	-	45	-	AlphaScreen DR=-
CSc1ccc(C(=O)NCc2nc(-c3ccncc3)n[nH]2)s1	-	-	-	-	.	.
COc1cccc(COCC(O)CN2CC3(C)CC2CC(C)(C)C3)c1 (configuration not stated)	-	-	68.4	-	-	-
CC(=O)c1ccc(NC2=C(N3CCCCC3)C(=O)c3ccccc3C2=O)cc1	-	-	-	-	.	.
CC(=O)c1sc2nc(SCC(=O)Nc3ccccc3)[nH]c(=O)c2c1C	-	-	-	-	.	.
COc1ccc(C(=O)CN2CCN(C)CC2)cc1	-	-	76	-	-	-
O=C(N/N=C/c1cccc2cccnc12)c1cccc([N+](=O)[O-])c1	-	-	53.0	-	55.8	100.3
COC(=O)c1c(NC(=O)c2ccc([N+](=O)[O-])o2)sc(Cc2ccc3c(c2)OCO3)c1C	-	-	55	-	47	-	AlphaScreen DR=-
CCc1ccc(C2CC(=O)NC(SCC(=O)OC(C)C)=C2C#N)cc1 (configuration not stated)	-	-	-	-	.	.
CN1CCCN(Cc2c(F)cccc2F)CC1	-	-	78.5	-	-	-
O=S(=O)(Nc1cccc(F)c1)c1cccc(S(=O)(=O)c2ccccc2)c1	-	-	-	-	.	.
COc1ccc(N=c2scc(-c3ccc(C)cc3)n2N2CCN(C)CC2)cc1	-	-	-	-	.	.
C[C@@H]1CN(C(=O)c2nc3ccc(Cl)cn3c2CNCCc2cccnc2)C[C@H](C)O1	-	-	-	-	.	.
COc1cccc(C(=O)N2CCN(Cc3ccc(OC)c(OC)c3)CC2)c1	-	-	61	-	-	-
O=C(O)c1ccccc1N=Nc1c(O)c2ccccc2oc1=O	-	-	-	-	.	.
CCOC(=O)Cc1csc(N2C(=O)Nc3ccccc3N2O)n1	-	-	-	-	.	.
CC(C)C[C@H](NCc1c(C(=O)N2C[C@@H](C)O[C@@H](C)C2)nc2sccn12)C(N)=O	-	-	-	-	.	.
CCCNc1nc(-c2ccc(N3CCOCC3)nc2)nc2c1ncn2Cc1ccc(C(F)(F)F)cc1	-	-	-	-	.	.
CC(C)CC(=O)NS(=O)(=O)c1ccc(NC(=O)c2ccc(Cl)cc2)cc1	-	-	-	-	.	.
O=C(CCCCCn1c(=S)[nH]c2cc3c(cc2c1=O)OCO3)NCc1ccccc1	-	-	-	-	.	.
CC(=O)N1CCOc2cc(S(=O)(=O)N3CCCc4ccccc43)ccc21	-	-	-	-	.	.
COc1ccc(CCNc2cc(C)nc(Nc3cccnc3)n2)cc1	-	-	-	-	.	.
SMILES	GPR151 ag	FBW7 act	MITF inh	TEAD-YAP block	MITF inh conf	AS interf ctr	others
Cc1ccc(CNS(=O)(=O)c2cc(C(=O)Nc3cccc(C)c3)ccc2F)cc1	-	-	-	-	.	.
CCOC(=O)c1ccc(Oc2nc(N(C)C)nc(N(C)C)n2)cc1	-	-	54	-	-	-
CCC(C)c1ccccc1OCCCN1CCN(C)CC1 (configuration not stated)	-	-	60	-	-	-
CCN1CCc2c(sc(NC(=S)NC(=O)/C=C/c3ccco3)c2C(N)=O)C1	-	-	77.5	-	78.9	-	AlphaScreen DR=-
CCOC1(OCC)N=C(N)C2(C#N)C(c3ccc(NC(C)=O)cc3)C12C#N (configuration not stated)	-	-	55	-	-	-
COc1cc(C(C)=O)ccc1OCCOCCN1CCN(Cc2ccccc2)CC1	-	-	87	-	-	-
O=C(N/N=C/c1cccc2cccnc12)c1ccc(Cl)cc1	-	-	-	-	.	.
COc1cccc(Nc2nnc(SCC(=O)NNC(=O)C3CC3)s2)c1	-	-	-	-	.	.
Cc1ccccc1CSc1nc2ccccc2c(=O)n1CCCC(=O)NCc1ccccc1Cl	-	-	-	-	.	.
CC(=O)Nc1ccc(OS(=O)(=O)c2ccccc2[N+](=O)[O-])cc1	-	-	56	-	-	-
C=CCNc1nc(-c2ccc(O)cc2)cs1	-	-	69.7	-	-	-
O=C1C(=O)N(CC2CCCO2)C(c2ccco2)/C1=C(/O)c1ccc(Cl)cc1 (configuration not stated)	-	-	53	-	-	-
COc1ccc(-c2cc(C(F)(F)F)nc(S(=O)(=O)CCCC(=O)Nc3ccc(F)c(Cl)c3)n2)cc1OC	-	-	76	-	-	-
Cn1cccc1CN1CCN(C2CCCC2)CC1	-	-	69.8	-	-	-
NC(=O)COc1ccc2c(C(F)(F)F)cc(=O)oc2c1	-	-	54	-	-	-
CN(C)S(=O)(=O)c1ccc(S(=O)(=O)N2CCC(O)CC2)cc1	-	-	-	-	.	.
CCNc1nc(Oc2ccc(C(=O)OCC)cc2)nc(N(C)C)n1	-	-	-	-	.	.
COc1ccc(C2(NC(C)=O)CCN(CC(N)=O)CC2)cc1	-	-	-	-	.	.
COc1ccc(Br)cc1C(=O)N/N=C/c1ccccc1F	-	-	67	-	-	-
Cc1ccc(OCCCN(C)C)c([N+](=O)[O-])c1	-	-	68	-	-	-
Clc1cc2c(c3ncccc13)OCN(Cc1ccccn1)C2	-	-	114	-	65	88
Cc1ccc(N2CCN(C(=O)c3cc4cc(Br)ccc4oc3=O)CC2)cc1C	-	-	-	-	.	.
Cn1ccnc1C(NC(=O)Cc1ccc(O)cc1)c1ccccc1 (configuration not stated)	-	-	-	-	.	.
COC(=O)c1ccc(NC(=O)c2c(O)c3c([nH]c2=O)CCCC3)cc1	-	-	-	-	.	.
O=S1(=O)N=C(N(Cc2ccccc2O)c2cccc3ccccc23)c2ccccc21	-	-	-	-	.	.
CCOC(=O)c1cnc2ccccc2c1Nc1ccc(C)c(C)c1	-	-	54	-	-	-
CCOC(=O)c1c(NC(=S)NC(=O)c2ccccc2Cl)sc2c1CCCC2	-	-	-	-	.	.
CCC(C)c1ccccc1OCCNC(C)C (configuration not stated)	-	-	85	-	-	-
CNCCCOc1ccc(C(C)(C)c2ccccc2)cc1	-	-	-	-	.	.
